Assay results from the supplement of paper PMC6555819.

How the values were obtained:
Assay in all cases: PBM binding z-score (relative to random genomic background probes); higher = stronger binding; sequences stand for … in GC…GCGATTGACAGCGTAGAATGAAGG
[1] = tested on: FXR:RXRa (NR concentration 270 nM, RXRa partner concentration 90 nM)
Procedure, shortened: (§1)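 Binding buffer was PBS pH 7.4 with 2% milk, 0.02% Triton X-100, 1 mM DTT, 0.2 mg/mL BSA and 0.4 mg/ml salmon testes DNA. In it, ligand-free nuclear receptor dimers were incubated 1 h on custom Agilent 4×180K protein-binding microarrays carrying double-stranded probes. Antibodies against each partner (one per run) detected binding, and z-scores were calculated against random background probes after regression normalization of scanned fluorescence.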

[2] = tested on: LXRa:RXRa (NR concentration 270 nM, RXRa partner concentration 90 nM)
Procedure, shortened: as §1

[3] = tested on: LXRa homodimer (NR concentration 270 nM)
Procedure, shortened: as §1

[4] = tested on: LXRb:RXRa (NR concentration 270 nM, RXRa partner concentration 90 nM)
Procedure, shortened: as §1

[5] = tested on: LXRb homodimer (NR concentration 270 nM)
Procedure, shortened: as §1

[6] = tested on: PPARa:RXRa (NR concentration 270 nM, RXRa partner concentration 90 nM)
Procedure, shortened: as §1

[7] = tested on: PPARg:RXRa (NR concentration 180 nM, RXRa partner concentration 90 nM)
Procedure, shortened: as §1

[8] = tested on: PPARg:RXRa 270nM:90nM, anti-RXR (NR concentration 270 nM, RXRa partner concentration 90 nM)
Procedure, shortened: as §1

[9] = tested on: PPARg:RXRa 30nM:10nM, anti-RXR (NR concentration 30 nM, RXRa partner concentration 10 nM)
Procedure, shortened: as §1

[10] = tested on: PPARg:RXRa 90nM:30nM, anti-RXR (NR concentration 90 nM, RXRa partner concentration 30 nM)
Procedure, shortened: as §1

Row | Sequence | PBM binding z-score [1] | PBM binding z-score [2] | PBM binding z-score [3] | PBM binding z-score [4] | PBM binding z-score [5] | PBM binding z-score [6] | PBM binding z-score [7] | PBM binding z-score [8] | PBM binding z-score [9] | PBM binding z-score [10]
1 | CCGACTGGGGTATAAGGTTACCATAAGCCAGCCC | 0.283 | 1.57 | -0.00996 | 0.982 | -0.761 | 1.69 | 1.79 | 2.38 | 0.774 | 2.06
2 | TGAGTGAGGTTATAAGATCAGGGAACGTTGCAAA | 1.06 | 1.07 | -0.22 | 0.866 | 0.134 | 2.47 | 0.711 | 1.23 | 0.53 | 0.855
3 | CGTCAAAGTTCAACTAAGGTAACGTGAAGCACGC | 7.3 | 6.43 | 4.57 | 3.84 | 1.83 | 5.09 | 4.91 | 5.8 | 2.35 | 4.5
4 | TCTATTAGTTGAATGGCAACCGACGAGTCCGTTT | 1.04 | 1.04 | 0.119 | 1.01 | 0.477 | 0.96 | -0.00847 | 2.18 | 3.81 | 2.92
5 | ATCACTAGGTAAAGATAGTTCAGTGAATGCAAAT | 0.213 | 3.82 | 0.581 | 0.654 | 0.171 | 0.991 | 1.13 | 0.685 | 0.585 | 0.404
6 | TCATATAGGTAAACAGGTGAAAGTACGTAAGTTA | 1.36 | 1.03 | 0.233 | 1.26 | 0.199 | 2.74 | 4.09 | 4.04 | 4.33 | 4.17
7 | ACTAGTTGGTCAGCTCAGGTCACACACAATTCGG | 1.73 | 1.66 | 1.68 | 1.95 | 0.675 | 2.03 | 1.04 | 0.796 | -0.0327 | 0.521
8 | CCGACTGGGGAATAAGGTTACCATAAGCCAGCCC | 0.215 | 1.7 | -0.22 | 0.69 | -0.763 | 1.35 | 1.09 | 1.47 | 0.215 | 1.03
9 | TAGCCTAGGTCATTCAAGGGCCAGTATAGAAAGC | 4.72 | 3.99 | 0.681 | 2.5 | 0.527 | 3.79 | 1.97 | 2.25 | 0.523 | 1.88
10 | GATACAGGGTCAGCTAGGGGCCAGAGTATGGAAA | 5.14 | 2.64 | -0.494 | 2.7 | -0.084 | 4.79 | 3.88 | 3.46 | 0.617 | 1.94
11 | CAAACTCGGTCAAGAGGTCAAAGTCCGCTTCCCG | 6.2 | 5.96 | 6.55 | 5.13 | 1.61 | 5.82 | 5.83 | 5.99 | 3.41 | 5.47
12 | CGAACTAGGTCATTGACAGGACAGTGCATAGTAA | 4.46 | 3.18 | 0.766 | 2.04 | -0.0575 | 4.8 | 7.55 | 6.33 | 3.65 | 5.79
13 | AGAATGAGGTTATTAAGATCAAGGAATTGCGGTC | 1.4 | 1.67 | 0.35 | 1.5 | 0.176 | 2.85 | 1.82 | 2.2 | 0.602 | 1.6
14 | ATATGTAGGTTAGATCCGGGTCATTCAGGCTATG | 1.55 | 2.3 | 0.843 | 1.99 | 0.185 | 3.74 | 4.17 | 3.71 | 1.53 | 2.86
15 | GCATCTAGGTAATACAAGGTGAAAGTCCGATTGT | 1.09 | 1.15 | 0.539 | 0.383 | -0.273 | 1.5 | 0.956 | 0.984 | 0.0503 | 0.572
16 | ATCTCTAGGTAAGACTCAGTTCATTGAAGAACGC | 0.66 | 1.1 | 1.32 | 0.779 | 1.11 | 0.841 | 0.175 | 0.381 | 0.0967 | 0.482
17 | ATCGAAAGGCCGAAGGTGAGTATACCCACCCGAA | -0.216 | -0.00303 | -0.202 | -0.349 | -0.732 | 0.657 | 1.25 | 1.31 | 0.275 | 0.738
18 | ACTAGATGGTCAGCTGAGGTCACACACAATTCGG | 4.73 | 3.89 | 2.33 | 3.48 | 0.584 | 3.6 | 1.95 | 2.13 | 0.736 | 1.61
19 | TCTGCTAGGTCAACGATGGCCAGCTAATCTGCTA | 3.09 | 2.21 | -0.626 | 1.34 | -0.287 | 3 | 2.34 | 2.77 | 1.8 | 2.37
20 | ATCTCTAGGTAAAGATAGTTCAGTGACTGCAAAT | 0.289 | 4.19 | 0.906 | 0.867 | 0.656 | 0.677 | 0.174 | 0.437 | 0.221 | 0.0894
21 | AATACAGGGTCATCGTAGGCCAAAGTACGCACAG | 7.45 | 6.92 | 3.34 | 5.36 | 1.6 | 6.04 | 6.83 | 5.96 | 2.67 | 4.78
22 | CCTTACGGGTCACTGACAGGTTCTAGCATTTGGA | 4.75 | 3.1 | 0.00693 | 2.9 | 0.128 | 4.77 | 3.89 | 4.02 | 1.11 | 2.83
23 | TCTTGCAGATCAGCAGGTTAAGAAAGCTGGCCAA | -0.157 | -0.083 | -0.809 | -0.061 | -1.04 | 0.615 | -0.601 | 0.866 | 1.59 | 1.15
24 | TCGAGTATGTTAGTCGGGGCATTCAGCCAACATA | -0.336 | -0.354 | -0.761 | 0.103 | -0.713 | -0.0801 | -0.372 | 0.0519 | 0.966 | 0.691
